Bioassay records deposited in PubChem BioAssay by Johns Hopkins Ion Channel Center.
Compounds with a hit are over-represented: about 1.6% of the library has one in this group of screens.
KCNQ2 inh: KCNQ2 (rat) channel inhibition; CHO-K1 KCNQ2, FluxOR thallium flux, 20 min; stronger effect = lower value; B-score at 10 µM; 1.1% of 310,000 active; AID 2156;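 active = fluorescence ratio B-score at most minus 3 library SDs, with starting brightness B-score within 2 library SDs, cut at about -5.5 in these data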
Target sequence (O88943 whole entry, looked up): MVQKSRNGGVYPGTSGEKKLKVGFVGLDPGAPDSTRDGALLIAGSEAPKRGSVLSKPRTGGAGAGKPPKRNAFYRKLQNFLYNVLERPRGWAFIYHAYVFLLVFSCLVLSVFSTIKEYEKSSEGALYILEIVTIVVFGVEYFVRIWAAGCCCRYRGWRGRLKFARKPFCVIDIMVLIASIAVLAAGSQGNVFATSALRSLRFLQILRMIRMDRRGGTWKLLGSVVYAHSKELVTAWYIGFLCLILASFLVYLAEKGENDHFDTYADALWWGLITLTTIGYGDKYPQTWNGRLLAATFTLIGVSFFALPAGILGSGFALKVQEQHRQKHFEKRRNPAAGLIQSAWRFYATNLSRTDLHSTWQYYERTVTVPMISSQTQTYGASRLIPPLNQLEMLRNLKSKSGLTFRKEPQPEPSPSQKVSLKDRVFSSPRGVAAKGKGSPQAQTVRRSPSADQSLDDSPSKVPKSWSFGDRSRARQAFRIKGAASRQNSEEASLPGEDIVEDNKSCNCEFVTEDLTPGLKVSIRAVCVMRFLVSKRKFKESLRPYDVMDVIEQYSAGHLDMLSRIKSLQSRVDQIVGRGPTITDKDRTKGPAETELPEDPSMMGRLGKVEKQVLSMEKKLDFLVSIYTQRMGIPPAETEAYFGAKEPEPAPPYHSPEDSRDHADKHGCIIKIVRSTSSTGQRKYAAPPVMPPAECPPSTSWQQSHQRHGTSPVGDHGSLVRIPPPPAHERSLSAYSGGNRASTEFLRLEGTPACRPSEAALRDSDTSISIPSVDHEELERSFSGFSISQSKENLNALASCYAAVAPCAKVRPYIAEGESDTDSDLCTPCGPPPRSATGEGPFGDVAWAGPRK
KCNQ2 pot: KCNQ2 (rat) channel potentiation; AID 2239; CHO-K1 KCNQ2, FluxOR thallium flux fluorescence; stronger effect = higher value; O88943; B-score at 10 µM; 0.54% of 310,000 active;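 active = fluorescence ratio B-score at least 3 SD of library B-scores, with initial fluorescence B-score within 3 of them, cut at about 5.3 in these data; same plate scores as AID 2156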;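 note: B-score of peak minus minimum over baseline fluorescence ratio after K+ and Tl+ stimulus; positive B-score means potentiation of KCNQ2 with more thallium influx and brighter signal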
KCNQ2 block conf: confirmation of rat KCNQ2 potassium channel inhibitors; KCNQ2-expressing cells, thallium flux, inhibition; stronger effect = lower value; 57% of 1,000 active; activity change, negative = inhibition, % at 10 µM; shares compounds with KCNQ2 inh
KCNQ1 spec: selectivity of KCNQ2 inhibitors against human KCNQ1; KCNQ1-expressing cells, FluxOR thallium flux fluorescence; stronger effect = lower value; AID 493026; shares compounds with KCNQ2 inh; activity change, negative = inhibition, % at 10 µM; 15% of 1,000 active;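 active = activity change at least 3 SD of negative controls below their mean in both duplicate wells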;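 note: CHO cells stably transfected with KCNQ1 and depolarized by potassium stimulus; peak minus minimum fluorescence over baseline after thallium addition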
CHO Tl ctr: counter-screen for KCNQ2 inhibitors: effect in parental CHO cells; shares compounds with KCNQ2 inh; thallium flux counter-screen; stronger effect = lower value; activity change, % at 10 µM; 14% of 1,000 active; AID 493029
KCNQ2 inh confirm: confirmation of rat KCNQ2 potassium channel inhibitors; shares compounds with KCNQ2 inh; calls only at 10 µM; KCNQ2-expressing cells, automated patch clamp current; 49% of 550 active
A number is an active result; n = inactive; x = not tested or not shown; + = active, no number. Unless noted, the rule behind the calls is not given here.

SMILES | KCNQ2 inh | KCNQ2 pot | KCNQ2 block conf | KCNQ1 spec | CHO Tl ctr | others
COc1ccc(N(C(=O)c2snc(C(N)=O)c2N)C(CC(C)C)C(=O)NCC2CCCO2)cc1 (centres undefined) | n | n | x | x | x
N#Cc1ncccc1CCc1cccc(Cl)c1 | n | n | x | x | x
COc1ccccc1C1c2ccc3ccccc3c2Oc2ncn(CCN(C)C)c(=N)c21 (centres undefined) | n | x | x | x | x
COCCCNC(=O)C(=O)Nc1cc2c3c(c1)CCN3C(=O)CC2 | n | x | x | x | x
Cc1cc(C)n(-c2nc3ccccc3c(=O)n2OCc2ccc(F)cc2)n1 | n | x | x | x | x
CC(=O)N[C@@H](Cc1c[nH]c2ccccc12)C(=O)NCCc1ccc(S(N)(=O)=O)cc1 | n | n | x | x | x
COc1ccc(C(CCNCc2ccc(N(C)C)cc2)c2ccccc2OC)cc1 (centres undefined) | n | x | x | x | x
CCc1ccnc(NS(=O)(=O)c2ccc3c(c2)CCO3)c1 | n | n | x | x | x
CN(CC(=O)Nc1ccc(F)cc1)C(=O)COc1ccccc1Cc1ccccc1 | n | n | x | x | x
COc1ccc(C2CC(=O)c3cnc(NC(=O)c4cc(OC)cc(OC)c4)nc3C2)cc1 (centres undefined) | n | n | x | x | x
Cc1ccccc1C(=O)Nc1sc(C)c(C)c1C(=O)c1ccccc1 | -9.56 | n | -33.0% | -32.0% | -27.0% | KCNQ2 inh confirm=n
COc1cc(C2/C(=C(/O)c3ccccc3)C(=O)C(=O)N2c2ccccn2)ccc1O (centres undefined) | n | n | x | x | x
Cc1ccccc1Sc1c(C#N)c(-c2ccccc2)nn1C | -10 | n | -36% | -36% | -32% | KCNQ2 inh confirm=n
CCOC(=O)N1CCc2c(sc3c2c(=O)n(Cc2ccccc2)c(=O)n3Cc2cccc(C)c2)C1 | -8.6 | n | -44% | -30% | -28% | KCNQ2 inh confirm=n
COc1nnc(-c2ccccc2)s1 | n | n | x | x | x
Cc1cccc(NC(=O)c2ccc(COc3cccc4ccccc34)o2)n1 | -8.76 | n | -38.0% | -34.0% | -27.5% | KCNQ2 inh confirm=n
NC(=O)CC(NC(=O)c1ccccc1)c1ccc(N2CCc3ccccc3C2)c([N+](=O)[O-])c1 (centres undefined) | n | n | x | x | x
CC1=NN(C(=O)COc2ccccc2C)C(O)(c2ccc(Cl)cc2)C1 (centres undefined) | -8.1 | n | -24% | n | n | KCNQ2 inh confirm=+
Cc1ccc(CN=c2c([N+](=O)[O-])nn(-c3cccc(C)c3)n2O)cc1 | -7 | n | -19% | n | n | KCNQ2 inh confirm=n
CCN(Cc1ccc(OC)c(COC)c1)CC1CCCN(CCc2cccc(F)c2)C1 (centres undefined) | n | x | x | x | x
O=C(COc1ncnc2ccc(Br)cc12)N1CCOCC1 | n | n | x | x | x
CCOc1ccc(C(=O)Nc2cccc(C(=O)O)c2)cc1Cl | n | n | x | x | x
CN(Cc1ccccc1)C(=O)CSc1nc2ccccc2c(=O)n1Cc1ccco1 | n | x | x | x | x
CC(/C=N/Nc1nc(N2CCCCC2)nc(N2CCCCC2)n1)=C\c1ccccc1 | -8.2 | n | -34% | -34% | -26% | KCNQ2 inh confirm=n
C/C(N)=C(/C#N)C(=O)COC(=O)c1oc2ccccc2c1COC(C)C | n | x | x | x | x
SMILES | KCNQ2 inh | KCNQ2 pot | KCNQ2 block conf | KCNQ1 spec | CHO Tl ctr | others
CCSc1nnc(-c2cccc(S(=O)(=O)N(CC)CC)c2)n1Cc1ccccc1 | -10 | n | n | n | n
COc1ccc(CCN(C)C(=O)c2cc(-c3ccccc3)nc3ccccc23)cc1OC | n | x | x | x | x
O=C(Nc1cccnc1)C(Cc1ccccc1)n1cccc1 (centres undefined) | n | n | x | x | x
Cc1ccc(CN=c2c([N+](=O)[O-])nn(-c3cccc(Cl)c3)n2O)cc1 | n | x | x | x | x
C/C(=N\Nc1cc(C(F)(F)F)ccc1Cl)c1ccncc1 | n | n | x | x | x
CCc1cc(=O)oc2cc(OC(=O)c3ccco3)ccc12 | n | x | x | x | x
CCN(CC(=O)NCc1ccc(Cl)cc1)C(=O)CSc1cc(C)ccc1C | -8.24 | n | -22.0% | n | n | KCNQ2 inh confirm=+
O=C(c1ccc(F)cc1)N(NC(=O)C(O)(c1ccccc1)c1ccccc1)c1ccccc1 | n | x | x | x | x
O=C(/C=C/c1ccccc1)c1ccc2c(c1)OCO2 | n | x | x | x | x
O=C(Nc1sc2c(c1C(=O)O)CCC2)c1ccccc1 | n | n | x | x | x
CCOC(=O)Cn1c(CCC(=O)O)ccc1-c1ccc(F)cc1 | -9.3 | n | n | n | n
Cc1ccc(Sc2c(CO)c(-c3ccccc3)nn2C)cc1 | n | x | x | x | x
COc1cc2c(cc1OC)CN(CC(=O)Nc1cccc(C(F)(F)F)c1)CC2 | n | x | x | x | x
CCCCNC(=O)c1ccc(NC(C)=O)c(Cl)c1 | n | x | x | x | x
CN(CCOc1ccccc1)C(=O)C1CCC(=O)N(CCc2ccc(Cl)cc2)C1 (centres undefined) | -7.8 | n | n | n | n
COc1ccc(CN(CCC(c2ccccc2)c2ccco2)C(=O)c2ccco2)cc1 (centres undefined) | -6.7 | n | -38% | -43% | -36% | KCNQ2 inh confirm=n
